# High-throughput results from PubChem BioAssay.
# In the library only some 19% were active in any assay of this set; here they are far more common.
# HT1080NT lethal: kills 2HG-producing HT-1080-NT fibrosarcoma cells; HT-1080-NT fibrosarcoma viability, CellTiter-Glo ATP luminescence, 48 h; Potency, µM (highest dose often 46.1 µM), for the others: at the top dose activity, negative = less viability, hits mostly cytotoxic; 360,000 compounds, 1.6% hits;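 also: NT is the 2HG producing partner of a matched IDH1 knockdown line; potency is read from the fitted curve at half-maximal effect; 0% = DMSO-treated cells and -100% = media-only wells without cells; nearly all actives have a fitted effect of over 55% in size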
#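 Fibrosarcoma NT cells, 750 per well in 5% FBS RPMI, were exposed to compound for 48 hours. Viability: CellTiter-Glo luminescence.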
# TDP1 cell noCPT: qHTS for Inhibitors of human tyrosyl-DNA phosphodiesterase 1 (TDP1): qHTS in cells in absence of CPT | DT40 Tdp1-/- hTDP1 cells, no CPT, ATP luminescence, 48 h | Potency, µM (series often up to 46.2 µM), inactives show at the highest dose activity change, negative = growth inhibition, hits mostly inhibitors | 420,000 compounds, 15% hits | AID 686978, 2013; also: potency is read from the fitted curve at half-maximal effect; nearly all actives have a fitted effect of over 55% in size
#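 Chicken DT40 Tdp1-/- cells stably complemented with human TDP1 were seeded at 400 cells/well with DMSO in place of 20 nM camptothecin. After compound pinning, cells grew at least 48 hr at 37 °C; viability read by CellTiter-Glo luminescence.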
# DT40 TDP1 CPT: growth inhibition of DT40 Tdp1-/-;hTDP1 cells with camptothecin (screen for TDP1 inhibitors); chicken DT40 Tdp1-/-;hTDP1 cells + 20 nM CPT, ATP luminescence, 48 h; Potency, µM (doses to about 46.2 µM), for inactives: at the top dose activity change, negative = growth inhibition, usual class: inhibitors; 420,000 compounds, 12% hits; AID 686979; also: potency is read from the fitted curve at half-maximal effect; nearly all actives have a fitted effect of over 55% in size
#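 Chicken DT40 Tdp1-/- cells complemented with human TDP1, 400 cells/well, exposed to compounds plus 20 nM camptothecin for at least 48 h at 37 C; viability read as ATP content by CellTiter-Glo luminescence.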
# HT1080 IDH1KD tx: kills HT-1080 cells with IDH1 knockdown; HT-1080 IDH1 knockdown viability, ATP luminescence, 48 h; Potency, µM (highest dose often 46.1 µM), without a hit: top-dose activity, negative = toxicity, hits mostly cytotoxic; 360,000 compounds, 2% hits; AID 686971;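 also: potency is read from the fitted curve at half-maximal effect; 0% = DMSO wells and -100% = cell-free medium wells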
#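 IDH1KD HT-1080 cells, 750/well, RPMI + 5% FBS; compound pinned after 2 h settling; 48 h, 37 °C; CellTiter-Glo luminescence; % activity normalised to DMSO and no-cell wells; curves fitted, classed by r2 and efficacy.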
# uPA generation: blocks generation of uPA at the cell surface | cell surface uPA generation assay, qHTS | Potency, µM (titrated, usually from 38.3 µM), inactives show at the top dose activity change, negative = inhibition, usual class: inhibitors | 330,000 compounds, 0.31% hits | AID 540303; active = well fitted inhibition curve with a large enough effect; inconclusive = small, poorly fitted or top-dose-only effect; inactive = no such curve, though single readings can be large or run the other way; tested in mouse RAW 264.7 cells; also: potency is read from the fitted curve at half-maximal effect; nearly all actives have a fitted effect of over 55% in size
# IL-1B inflam inh: inflammasome signaling inhibition, IL-1 beta readout. THP-1 LPS/ATP IL-1B secretion, AlphaLISA, 16 h; active compounds read low. activity change, % at 57.5 µM. 360,000 compounds, 4.7% hits; in the data active = activity change below about -50%; inconclusive = mostly about -30% to -49%
#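 Secreted IL-1B measured by AlphaLISA bead assay after 16 h compound exposure of THP-1 cells; compounds (final up to 57.5 uM) added 1 h before LPS (250 ng/mL) and ATP (1.25 mM) stimulation; lower signal means less secretion.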
# Starred values were filed as active, the others as inactive; u = inconclusive; x = not tested or not shown; [ ] = dose if it differs, or a comment. Unless noted, calls follow the shape of the dose curve; as a rule, active = well fitted curve in the direction sought with a large enough effect; inconclusive = small, poorly fitted or top-dose-only effect, or another doubt; inactive = no such curve, though single readings can be large; an effect the other way counts as inactive or inconclusive. Unless noted, % is scaled to controls: 0 for no effect and ±100 for the full control effect.
SMILES,HT1080NT lethal,TDP1 cell noCPT,DT40 TDP1 CPT,HT1080 IDH1KD tx,uPA generation,IL-1B inflam inh
CN(C)Cc1c(-c2ccc(Cl)cc2)nc2ccc(Cl)cn12,-1.9%,13µM*,u,-26.3%,-1.1%,-5.9
COc1ccc2cc(C(=O)C3CCCN(C(=O)c4ccnn4C)C3)ccc2c1 (stereo not drawn),0.0%,14.6µM*,25.9µM*,-6.7%,7.9%,-29.1
O=C(c1cccnc1)N1c2ccccc2Sc2ccccc21,-2.8%,14.6µM*,14.6µM*,-11.3%,1.5%,-15.7
CC(=O)N[C@@H](CC(=O)O)C(=O)O,-13.9%,1.9%,-6.0%,-20.7%,-95.1%,-107.5*
CCc1cccc(C)c1NC(=O)CN1C(=O)c2c(c3ccccc3n2C)C1c1ccc(OC)cc1 (stereo not drawn),x,29.1µM*,u,x,x,x
CC(C)(C)C1CCc2c(sc3nc(-c4cc5cc(Cl)ccc5oc4=O)[nH]c(=O)c23)C1 (stereo not drawn),x,12.4%,-0.2%,x,x,x
Cc1ccccc1-c1nnc(SCC(=O)Nc2cccnc2Cl)o1,18.4µM*,16.4µM*,13µM*,23.1µM*,-13.3%,14.8
COCCNC(=O)CSc1nnc2[nH]c(=O)cc(C)n12,x,-11.6%,28.0%,x,x,x
CC(=O)NC12CC3CC(C1)CC(C(=O)OCC(=O)NC(=O)c1cccn1C)(C3)C2,15.6%,-5.4%,-17.8%,3.4%,3.9%,33.3
Cc1ccc(C(=O)CSc2nc(C)cc(C)c2C(=O)Nc2cccc(C)c2)cc1,x,u,20.6µM*,x,x,x
COC(=O)[C@]12CCCCC=C1N(Cc1ccccc1)C(=O)[C@H](CC(=O)N1CCC(c3ccccc3)CC1)C2,u,u,u,u,x,-17.6
CCCCc1ccc(NC(=S)N2CCCC2)cc1,-1.8%,14.6µM*,11.6µM*,-1.6%,-10.3%,-4.4
CC(C)C(c1nnnn1Cc1ccccc1)N(CCCO)Cc1cc2cc3c(cc2[nH]c1=O)OCO3 (stereo not drawn),-2.5%,16.4µM*,u,-2.5%,14.8%,-59.7*
CCOc1ccc(NC(=O)c2ccc(NC(=O)N3CCSc4ncccc43)cc2)cc1,x,-28.7%,-20.3%,x,x,x
CC(=Cc1ccccc1)C(=O)c1ccccc1,2.0%,u,u,-2.0%,x,35.3
CCOc1ccc(S(=O)(=O)n2nc(C)c(S(=O)(=O)N3CCCCC3)c2C)cc1,x,3.0%,-0.1%,x,x,x
CCN(CCCNC(=O)CSc1cc(=O)n(CC)c2ccccc12)c1cccc(C)c1,x,20.6µM*,20.6µM*,x,x,x
CSc1cccc(NC(=O)COc2ccccc2)c1,15.4%,4.61µM*,8.2µM*,7.2%,-3.1%,3.4
CCCCCCNC(=O)Nc1ccccc1,-2.4%[9.24 µM],-1.4%,-15.9%,-7.3%,x,-12.8
CCN(CC)S(=O)(=O)c1ccc(N2CCN(S(=O)(=O)c3ccccc3)CC2)nc1,-24.5%,u,-14.1%,u,-3.3%,0.0
C[C@@H]1Cc2[nH][nH]c(=O)c2[C@H](c2ccc(Cl)cc2)O1,19.5%,-17.2%,-4.3%,23.5%,x,-7.3
COc1ccc(-n2nc3c(c2NC(=O)CCCl)CSC3)cc1,4.8%,18.4µM*,u,5.0%,-6.3%,-3.6
CC(C)c1ccc(NC2CCCN(C(=O)c3cccs3)C2)cc1 (stereo not drawn),1.5%,u,20.6µM*,-4.9%,-0.9%,-20.5
COc1cccc(-c2noc(-c3cc4ccccc4oc3=O)n2)c1OC,x,-15.2%,-7.9%,x,x,x
COc1ccc(N2CCN(S(=O)(=O)CCNC(=O)COc3ccccc3F)CC2)cc1,x,-26.1%,2.1%,x,x,x
